Results reported in PubChem BioAssay AID652183 (National Center for Advancing Translational Sciences (NCATS), 2013).
Inconclusive results are not listed. A call without a number means that no potency is given here. Active and inactive are the calls of the source. Calls follow the shape of the dose curve; as a rule, active = well fitted inhibition curve with a large enough effect; inconclusive = small, poorly fitted or top-dose-only effect; inactive = no such curve, though single readings can be large or run the other way.

Assay: qHTS Assay for Lipid Storage Modulators: Differentiation Assay against Probe and Analogs
Settings: 3T3-L1 adipocyte differentiation, BODIPY lipid imaging, 8 d; series mostly up to 20 µM
Description: Storing lipids as a reservoir for energy or the anabolism of elementary metabolites is a common feature of probably all cells and is conserved from bacteria to humans. The universal cellular lipid storage organelle is the so-called lipid storage droplet (LD). Although ubiquitous, LDs share a simple structure composed of a hydrophobic core that harbors the storage lipids, which is shielded by a droplet-specific phospholipid monolayer to which proteins are attached. The current model of LD biogenesis involves an incorporation of the lipid core into the membrane leaflets of the endoplasmic reticulum (ER) followed by a subsequent budding-like maturation of a LD, which ultimately pinches off. Once released, LD volume can increase by localized lipogenesis or fusion of existing droplets. Storage lipids are re-mobilized enzymatically by lipase activity. Lipase regulation in the adipocyte is heavily studied and involves multiple components including catecholamine signaling, the LD-associated proteins Perilipin and comparative gene identification-58 (CGI-58) and at least two lipases named hormone sensitive lipase (HSL) and adipocyte triglyceride lipase (ATGL). LD regulation outside of the adipocyte is poorly understood and only few components are known. However, there is an urgent need to learn more about ectopic fat depots as mislocalized storage of lipids, for example in the liver or muscle, is an eminent health problem associated with insulin resistance or the metabolic syndrome. We developed a laser-scanning cytometer assay to enable 1,536-well screening and combined the results of the small molecules screen with an RNAi database based on lipid storage. […] NIH Chemical Genomics Center [NCGC] MLPCN Grant: MH085686 Assay Submitter (PI): Mathias Beller, Max-Planck-Institut fur Biophysikalische Chemie
3T3L1 cells were obtained from ATCC (CL-173). Pre-adipocyte medium (PM-1), differentiation medium (DM-2) and after adipocyte medium (AM-1) were purchased from Zen-Bio (# PM-1-L1, DM-2-L1, AM-1-L1). 200 uL of PM-1containing 3,000 cells was dispensed into each well of a 96-well plate (Corning, #3340), and the assay plates were incubated at 37 °C, 95% humidity and 5% CO2 for 3-5 days. The differentiation of pre-adipocyte to adipocyte was induced by removing the pre-adipocyte medium and replacing with 200 uL of differentiation medium. 1 uL of compounds at different concentrations dissolved in differentiation medium were added to the assay plates, along with medium exchange for differentiation to test their effects on adipocyte differentiation. The final DMSO concentration was 0.5%.Triacsin C (Sigma-Aldrich T-4540), an inhibitor of long-chain fatty acyl CoA synthetase that blocks synthesis of triglycerides, was used as a positive control for lipid under-storage. […]

Row | SMILES | Potency
1 | CCOC(=O)C1CCN(C(=O)C2(NC(=O)Nc3ccccc3Cl)CCCC2)CC1 | inactive
2 | CCOc1ccc(CCNC(=O)c2cc3sccc3n2CCN(C)C)cc1OCC | inactive
3 | CCOc1ccc(CCNC(=O)c2cc3ccccc3n2Cc2ccccn2)cc1OCC | 12.6 µM (active)
4 | CCOc1ccc(CCNC(=O)c2cc3sccc3n2Cc2ccc(F)cc2F)cc1OCC | inactive
